High-throughput results as filed in PubChem.
MCF10A rereplic = induces DNA re-replication in MCF 10a normal breast cells. Potency, µM (doses to about 46.1 µM), usual class: activators. MCF 10A DNA re-replication, Hoechst nuclear intensity, 48 h. 2.9% of 350,000 active. AID 624296; note: nearly all actives have a fitted effect of over 50% in size
HT1080-NT tox = kills 2HG-producing HT-1080-NT fibrosarcoma cells | HT-1080-NT fibrosarcoma viability, CellTiter-Glo ATP luminescence, 48 h | AID 686970 | Potency, µM (highest dose often 46.1 µM), actives largely listed as cytotoxic | 1.6% of 360,000 active;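 note: NT is the 2HG producing partner of a matched IDH1 knockdown line; nearly all actives have a fitted effect of over 55% in size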
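Toxicity toward the 2HG-producing NT line was scored as %Activity, normalised to DMSO and no-cell wells, from CellTiter-Glo luminescence after 48 hours' treatment.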
HT1080 IDH1KD tx = toxicity to HT-1080 IDH1 knockdown cells (counter line). HT-1080 IDH1 knockdown viability, ATP luminescence, 48 h. Potency, µM (top dose mostly 46.1 µM), actives largely listed as cytotoxic. 2% of 360,000 active
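Luminescent ATP read-out (CellTiter-Glo, 10 min at room temperature) after 48 h compound exposure at 37 °C gave viability of IDH1-knockdown HT-1080 cells. Activity was normalised to DMSO and cell-free wells, then fitted as concentration-response curves.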
KB-V1 cytotox = KB-V1 MDR subline cytotoxicity; KB-V1 MDR cells viability, CellTiter-Glo, 72 h; Potency, µM (highest dose often 46.1 µM), usual class: cytotoxic; AID 1347076; 3.4% of 400,000 active; note: nearly all actives have a fitted effect of over 60% in size
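Potencies derive from concentration-effect curves fitted to normalized luminescence (CellTiter-Glo) of KB-V1 cells treated for 72 h at 37 degrees C in phenol-red-free DMEM containing 10% FBS.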
KB-3-1 cytotox = kills parental KB-3-1 adenocarcinoma cells | 1.4% of 400,000 active | KB-3-1 viability, CellTiter-Glo ATP luminescence, 72 h | Potency, µM (top dose mostly 46.1 µM), most hits filed as cytotoxic; note: nearly all actives have a fitted effect of over 60% in size
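Multi-concentration cytotoxicity screen in KB-3-1 cells grown in DMEM lacking phenol red with 10% FBS. After 72 h at 37 °C with compound, ATP-dependent luminescence was recorded.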
SW480 rereplic = DNA re-replication induction in SW480 cells. SW480 DNA re-replication, Hoechst DNA content imaging, 48 h. Potency, µM (titrated, usually from 46.1 µM), usual class: activators. 1.8% of 340,000 active. AID 624297; note: nearly all actives have a fitted effect of over 55% in size
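First, 250 cells per well were seeded. Next, compound or vehicle (23 nL) was pinned in, plates sat 48 hr at 37 C. Finally Hoechst was added for 40 min before fluorescence scanning.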
Numbers stand for hits; . = inactive; ? = inconclusive; / = no result given; ! = repeats disagree; [ ] = remark or other dose. Sampled rows, rich in hits. Any-hit rate of the full collection: about 7.9%. Calls come from the whole dose curve; as a rule, active = well fitted curve in the direction sought with a large enough effect; inconclusive = small, poorly fitted or top-dose-only effect, or another doubt; inactive = no such curve, though single readings can be large; an effect the other way counts as inactive or inconclusive.

SMILES	MCF10A rereplic	HT1080-NT tox	HT1080 IDH1KD tx	KB-V1 cytotox	KB-3-1 cytotox	SW480 rereplic
Cc1ccc(O)c(CP(=O)(c2ccccc2)c2ccccc2)c1	.	.	.	?	.	.
COC(=O)c1sc(S(=O)(=O)N2CCCCC2)c(C(=O)OC)c1C	.	.	.	?	.	.
COc1ccccc1-n1c(=S)sc2c(=O)n(Cc3ccco3)c(SC)nc21	.	.	.	14.6µM	.	.
COc1ccccc1NC(=S)NCc1ccc2c(c1)cc(C)n2C	?	.	.	.	.	?
Cc1cccc(-c2oc3ccc(-c4ccc5c(c4)OCO5)cc3c2/C=C/c2ccc(N)cc2)c1	?	?	.	?	.	16µM
CCC1=NN(C(=O)c2ccccc2Br)C(O)(c2ccc(Br)cc2)C1 (configuration not stated)	.	.	.	.	.	.
Cc1[nH]c2ccccc2c1C1=CC(=O)C=CC1=O	.	.	21µM	.	?	?
COC(=O)c1cc(Nc2cc(C)c3c(O)cccc3n2)cc(C(=O)OC)c1	.	.	.	.	.	?
CCOc1cccc2sc(N(CCN(C)C)C(=O)/C=C/c3cccs3)nc12	8.2µM	?	?	.	.	?
CCN(CC)c1ccc(CNc2nc3ccccc3n2CCN2CCCCC2)cc1	.	16.4µM	?	?	?	?
COC(=O)c1cc(=O)n(Cc2cccs2)c(=Nc2ccc(F)cc2)s1	.	?	?	.	?	.
CCOCc1nc(N)nc(N)c1-c1cccc(Cl)c1	/	?	?	.	.	/
O=C(CN1CCN(S(=O)(=O)c2ccccc2)CC1)Nc1ccc(Cl)cn1	.	.	.	.	.	.
CC1=NN(c2nc3ccccc3[nH]2)C(=O)C1Cc1ccccc1 (configuration not stated)	?	2.06µM	?	?	?	2.91µM
Cc1ccc(NC(=O)COC(=O)C2(c3ccc(Cl)cc3)CCCC2)cc1	20.6µM	?	?	.	?	?
CCOC(=O)C1C(=O)CC(O)(c2ccccc2)CC1c1ccccc1 (configuration not stated)	.	.	.	23µM	.	.
O=C(O)c1cccc(Cl)n1	.	.	.	.	.	.
CC(C)C(=O)N1CCN(c2ccc(NC(=O)COc3ccccc3[N+](=O)[O-])cc2)CC1	21µM	?	?	18µM	?	.
COc1ccc(OC)c(NC(=O)CSc2nc3n[nH]c(C)c3c(=N)n2-c2cccc(Cl)c2C)c1	.	.	23µM	?	?	.
COc1cccc(NC(=O)CNC(=O)c2ccc(F)cc2)c1	.	.	.	.	.	.
COc1ccccc1NC(=O)CCCCCN1C(=O)c2cccc3cccc(c23)C1=O	.	.	.	?	.	.
N=c1ccn(Cc2ccccc2Cl)cc1	.	.	.	?	?	.
Cc1ccc(S(=O)(=O)Nc2cccc(-n3cnnn3)c2)cc1C	.	.	.	.	.	.
O=[N+]([O-])c1c(NCCCO)cc(N2CCCCCC2)c2nonc12	.	.	.	.	.	.
CCc1c(C(=O)NCCc2cccc(C)c2)[nH]c(C)c1C(C)=O	?	.	?	11.6µM	?	.
SMILES	MCF10A rereplic	HT1080-NT tox	HT1080 IDH1KD tx	KB-V1 cytotox	KB-3-1 cytotox	SW480 rereplic
Cc1ccc(-n2c(C)cc(C3N=C(N)Nc4nc5ccccc5n43)c2C)c(C)c1 (configuration not stated)	?	?	20µM	.	.	.
Cc1nc2ccccc2c(=O)n1/N=C/c1c(O)ccc2oc3c(c12)CCCC3	.	.	.	18.4µM	?	.
O=C(Nc1ccc(-c2cscn2)cc1)C1CCCN(Cc2ccccc2)C1 (configuration not stated)	?	?	?	.	?	29.1µM
COC(=O)c1sc(S(=O)(=O)N2CCN(c3ccccc3)CC2)c(C(=O)OC)c1C	.	.	.	8.2µM	.	.
CC(=O)C1=C(O)C(=O)N(c2ccc(Br)cn2)C1c1ccccc1F (configuration not stated)	.	.	.	?	.	.[9.22 µM]
CCc1c(C)nc2ncnn2c1NCCc1ccc(OC)cc1	2.5µM	6.3µM	3.5µM	?	5.6µM	5.6µM
CC1CCCN(S(=O)(=O)c2ccc(C(=O)Nc3nnc(-c4ccccc4Cl)o3)cc2)C1 (configuration not stated)	?	.	?	?	7.3µM	?
CC(C)(C)C(=O)Nc1nc2cc3c(cc2s1)OCO3	.	?	.	.	.	3.3µM
O=C(NCc1ccncc1)c1ccc(-c2ccc(F)c(F)c2)c2ccoc12	/	?	?	?	.	/
COc1ccccc1N1CCN(S(=O)(=O)CCNC(=O)Cc2ccc(F)cc2)CC1	.	.	?	18µM	?	?
CC(=O)N(CCCCl)C(C#N)c1ccccc1 (configuration not stated)	.	.	.	.	.	.
COc1ccccc1S(=O)(=O)N1CCn2cccc2C1C (configuration not stated)	.	.	.	.	.	.
CCCCC(c1nnnn1CCOC)N1CCN(CC)CC1 (configuration not stated)	.[9.22 µM]	.	.	.	.	.
CCN(CC(=O)Nc1ccc2c(c1)OCCO2)Cc1cc(=O)oc2c(C)c(C)ccc12	.	.	.	4.11µM	.	.
CC(=O)Nc1ccc(S(=O)(=O)NNC(=O)NC23CC4CC(CC(C4)C2)C3)cc1	.	.	.	.	.	.
CC(C)(C)NC(=O)C(c1ccnc2ccccc12)n1c(=O)c(-c2cc3ccccc3[nH]2)nc2ccccc21 (configuration not stated)	/	21µM	23µM	?	?	/
O=C(Nc1ccc(F)cc1F)c1cc(S(=O)(=O)N2CCCCC2)c[nH]1	/	/	/	?	18.4µM	/
Cc1[nH]c(=S)c(C#N)c(C)c1CC(=O)c1ccc(Br)cc1	.	.	.	.	.	.
CC(C)Oc1ccc(C(=O)NC2CCCCC2)cc1	.	.	.	.	.	.
CC(NC(=O)c1ccc([N+](=O)[O-])o1)C1CC2CCC1C2 (configuration not stated)	11.6µM	?	?	?	?	10.3µM
CN(C)c1ccc(C=Cc2ccnc3ccccc23)cc1N	/	23µM	?	.	?	/
COCCCCC(=NOCCN)c1ccc(C(F)(F)F)cc1	.	/	/	/	/	?
